Source: PubChem
Pf growth 48h – P. falciparum growth inhibition at 48 hours (one generation); P. falciparum luciferase growth in erythrocytes, 48 h; Potency, µM (doses to about 28.7 µM), actives largely listed as inhibitors; hit rate 5.9% among 310,000; AID 504832
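Luminescence readout; reporter = integrated firefly luciferase in P. falciparum. RBC culture at 2% hematocrit, 0.1% parasitemia final, 37 C/5% CO2; decreased signal taken as growth inhibition.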
Sm TGR inh – blocks Schistosoma mansoni thioredoxin glutathione reductase | hit rate 3% among 360,000 | Potency, µM (titrated, usually from 114 µM), most hits filed as inhibitors | AID 485364 | purified TGR, DTNB reduction, TNB absorbance 405 nm | Q962Y6; also: nearly all actives have a fitted effect of over 60% in size
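First, TGR (20 nM dispensed) and NADPH were mixed with compound. Second, a 15 min room-temperature incubation followed. Third, further NADPH and then DTNB were added to start the reaction. Finally, TNB absorbance was monitored kinetically.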
AmpC no deterg – AmpC beta-lactamase inhibition without detergent; P00811; AmpC nitrocefin hydrolysis, absorbance 480 nm, 0.0001% Triton; Potency, µM (titrated, usually from 57.1 µM), usual class: inhibitors; hit rate 0.52% among 330,000; AID 485341; also: nearly all actives have a fitted effect of over 20% in size
Target sequence (P00811 whole entry, looked up): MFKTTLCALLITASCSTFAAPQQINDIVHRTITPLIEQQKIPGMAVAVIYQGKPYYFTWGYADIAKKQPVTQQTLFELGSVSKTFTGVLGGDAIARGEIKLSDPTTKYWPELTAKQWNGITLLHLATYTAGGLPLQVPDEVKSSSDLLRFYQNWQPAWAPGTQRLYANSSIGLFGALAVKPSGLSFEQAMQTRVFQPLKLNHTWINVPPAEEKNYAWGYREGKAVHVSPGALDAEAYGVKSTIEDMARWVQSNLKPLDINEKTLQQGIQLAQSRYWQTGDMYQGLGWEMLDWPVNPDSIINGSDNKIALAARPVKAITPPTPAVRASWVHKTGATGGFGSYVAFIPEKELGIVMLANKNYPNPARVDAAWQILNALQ
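AmpC (5.3 nM in the dispensed reagent) in 20 mM phosphate pH 7.0 with 0.01% (detergent screen) or 0.0001% Triton X-100 was preincubated with compounds for 15 min at room temperature. Nitrocefin was then added from an 800 uM solution, and hydrolysis was followed at 480 nm.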
Pf growth 96h – P. falciparum growth inhibition at 96 hour, primary screen for plastid delayed-death inhibitors; AID 504834; hit rate 6.9% among 320,000; Potency, µM (top dose mostly 28.7 µM), hits mostly inhibitors; P. falciparum luciferase reporter growth, 96 h
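P. falciparum expressing integrated firefly luciferase grown in erythrocytes (2% hematocrit, 0.05% parasitemia final) with compounds for 96 hours at 37 C, 5% CO2. Growth inhibition read as loss of luminescence after adding luciferase detection reagent.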
SARS PLpro yeast – inhibitors of SARS-CoV papain-like protease in yeast; S. cerevisiae expressing SARS-CoV PLpro, growth rescue; Potency, µM (titrated, usually from 32.9 µM), actives largely listed as activators; hit rate 0.19% among 330,000; AID 485353; calls by dose curve; also: nearly all actives have a fitted effect of over 55% in size
AmpC detergent – AmpC beta-lactamase inhibition with detergent present. Potency, µM (titrated, usually from 114 µM), most hits filed as inhibitors. hit rate 0.041% among 370,000. AmpC hydrolysis of nitrocefin, absorbance 480 nm, 0.01% Triton; also: nearly all actives have a fitted effect of over 25% in size
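AmpC (5.3 nM in the dispensed reagent) in 20 mM phosphate pH 7.0 with 0.01% (detergent screen) or 0.0001% Triton X-100 was preincubated with compounds for 15 min at room temperature. Nitrocefin was then added from an 800 uM solution, and hydrolysis was followed at 480 nm.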
Of the large screens only hits and unclear results are named; the others gave an inactive call. Shown are actives, neighbours in structure and some others; about 12% of the full set was active somewhere. Unless noted, calls follow the shape of the dose curve; as a rule, active = well fitted curve in the direction sought with a large enough effect; inconclusive = small, poorly fitted or top-dose-only effect, or another doubt; inactive = no such curve, though single readings can be large; an effect the other way counts as inactive or inconclusive.

CCC(NC(=O)Nc1cc(OC)ccc1OC)c1c(-n2cccc2)sc2c1CCN(CC)C2 (stereo not drawn)	none (no result: Pf growth 48h, AmpC no deterg, Pf growth 96h, SARS PLpro yeast)
CN1C(=S)N(c2ccccc2)C(=O)/C1=C/c1cccs1	none
O=C(NC(=S)NNC(=O)c1cccs1)c1ccccc1	Sm TGR inh 50.1µM, Pf growth 96h inconclusive
CCS(=O)(=O)Nc1cc2c3c(c1)CCC(=O)N3CCC2	Pf growth 96h inconclusive
CCN(CC)CCN1C(=O)c2oc3ccccc3c(=O)c2C1c1ccc(C)cc1 (stereo not drawn)	Pf growth 48h 3.29µM, Pf growth 96h 2.62µM
CCN(Cc1ccccc1)C(=O)CCNS(=O)(=O)c1cc(Br)cnc1N	Pf growth 48h 13.1µM
CCCCNC(=O)CN1CCN(c2ncc(NC(=O)c3ccc(Cl)cc3)cc2C(=O)O)CC1	none (no result: Pf growth 48h, AmpC no deterg, Pf growth 96h, SARS PLpro yeast)
CC(Oc1ccc2ccc(=O)oc2c1)C(=O)N1CCOCC1 (stereo not drawn)	none
CCc1nn2c(=O)cc(COC(=O)Cc3ccccc3)nc2s1	none (no result: Pf growth 48h, AmpC no deterg, Pf growth 96h, SARS PLpro yeast)
ClCc1cc2ccccc2nc1Cl	Pf growth 48h inconclusive, Sm TGR inh 32µM
CCCC(=O)NC(Oc1ccc(OC)cc1)C(Cl)(Cl)Cl (stereo not drawn)	none (no result: Sm TGR inh)
O=C(c1cc2nc(-c3ccc(Cl)cc3)cc(C(F)(F)F)n2n1)N1CCOCC1	Pf growth 96h 10.4µM
COC(=O)C1=C(c2ccccc2OCc2ccccc2)C[C@@H]2CC[C@H]1N2C(=O)NCc1cccc(F)c1	Pf growth 48h 9.3µM, Pf growth 96h inconclusive
CCc1ccc(C2CC(=O)c3c([nH]c(C(=O)OC4CCCC4)c3C)C2)cc1 (stereo not drawn)	none (no result: Pf growth 48h, AmpC no deterg, Pf growth 96h, SARS PLpro yeast)
Cc1cc(Cl)c(S(=O)(=O)NCC2CCCO2)cc1OCC(=O)NC1CCCCC1 (stereo not drawn)	Pf growth 96h 5.9µM (no result: Pf growth 48h)
N=c1c2c(n(Cc3ccc(Cl)cc3)c3c1CCC3)CCC2	Pf growth 48h 0.21µM
CCCc1cc(=O)oc2c3c(ccc12)OCN(Cc1ccc(OC)cc1)C3	none (no result: Pf growth 48h, AmpC no deterg, Pf growth 96h, SARS PLpro yeast)
COc1cccc(CNC(=O)CSc2ccc(-c3cccs3)nn2)c1	Pf growth 96h inconclusive
O=C(NC1CCCCC1)C1c2ccccc2C(=O)N1Cc1ccc2c(c1)OCO2 (stereo not drawn)	Pf growth 48h inconclusive
CC(C)(C)CN1CCN(Cc2cc3ccccc3[nH]2)CC1CCO (stereo not drawn)	Pf growth 96h 5.2µM
COc1ccccc1Nc1nnc(SCC(=O)Nc2nc(-c3ccc(F)cc3)cs2)s1	AmpC no deterg 15.8µM, Pf growth 96h 13.1µM
CC(Sc1ccc(S(=O)(=O)N2CCCC2)cn1)C(N)=O (stereo not drawn)	none
O=C(CN1CCN(C2CCCCC2)CC1)c1c[nH]c2ccccc12	Pf growth 96h inconclusive
O=C(c1ccc(F)cc1)[C@@H]1[C@@H](C(=O)c2ccccc2)[C@@]2(C(=O)Nc3ccccc32)[C@H]2c3ccccc3C=CN12	Pf growth 48h inconclusive, Sm TGR inh 44.7µM, Pf growth 96h 5.22µM
Cc1nn(-c2ccccc2)c2sc(C(=O)Nc3cccc(Cl)c3)cc12	none (no result: Pf growth 48h, AmpC no deterg, Pf growth 96h, SARS PLpro yeast)
COc1ccccc1CNCc1cc(OC)c(OC)cc1OC	AmpC detergent inconclusive (no result: Pf growth 96h)
CCOc1ccccc1NC(=O)CN1C=NS(=O)(=O)c2ccccc21	none (no result: Pf growth 48h, AmpC no deterg, Pf growth 96h, SARS PLpro yeast)
C#Cc1ccc(CN2CCC(C(=O)Nc3ccc(Oc4ccccc4)nc3)CC2)cc1	Pf growth 48h inconclusive, Pf growth 96h 2.3µM
Cc1ccc(C)c(-c2nnc(NC(=O)C3=COCCO3)o2)c1	AmpC no deterg inconclusive, AmpC detergent inconclusive
O=c1oc2c(-c3ccc([N+](=O)[O-])cc3)cc(O)cc2s1	Pf growth 48h inconclusive, Pf growth 96h inconclusive
CCOC(=O)c1ccc(Nc2nc3ccc(C(=O)c4ccccc4)cc3n3c(C)nnc23)cc1	none (no result: Pf growth 48h, AmpC no deterg, Pf growth 96h, SARS PLpro yeast)
CCOC(=O)CNc1nc(Cl)nc(NC(C)(C)C)n1	Pf growth 96h 13.1µM
CCOC(=O)c1c(NC(=O)CSc2nnnn2-c2ccccc2)sc2c1CC(C)(C)NC2(C)C	Pf growth 48h 6.57µM, Pf growth 96h 2.62µM
COCCCOc1ccnc(CS(=O)c2nc3ccccc3[nH]2)c1C (stereo not drawn)	AmpC detergent inconclusive
CC(C)c1ccc(NC(=O)c2cc(S(=O)(=O)NCc3ccccc3Cl)ccc2F)cc1	none (no result: Pf growth 48h, AmpC no deterg, Pf growth 96h, SARS PLpro yeast)
CN1CCN(C(=S)c2ccc(-c3cc(Cl)ccc3Cl)o2)CC1	Pf growth 48h inconclusive
O=C(NC1CCCCC1)C1CC(=O)N(c2ccccc2)C1 (stereo not drawn)	Pf growth 96h 3.29µM
O=C(Cn1c(=O)oc2cccnc21)Nc1ccccc1Oc1ccc(Cl)cc1Cl	none
Cc1ccc(C(=O)O)cc1NCc1ccncc1	none
CCCCSc1nc(O)c(C2OC(=O)c3c2ccc(OC)c3OC)c(=O)n1-c1ccccc1 (stereo not drawn)	Sm TGR inh 8.91µM (no result: Pf growth 48h)
NC(=O)c1ccsc1N	Sm TGR inh 6.31µM
c1ccc2c(CNC3CCCCC3)c[nH]c2c1	Pf growth 96h 13µM, AmpC detergent inconclusive (no result: Pf growth 48h)
CSc1ccc(CCNC(=O)CN2C(=O)c3cccnc3Oc3ccc(C)cc32)cc1	AmpC detergent inconclusive
CCOCCOC(=O)c1ccc(NC(=O)/C=C/c2ccc(OC)c(OC)c2)cc1	none (no result: Pf growth 48h, AmpC no deterg, Pf growth 96h, SARS PLpro yeast)
CCOC(=O)N1CCC(NC(=O)c2ccc3c(c2)N(Cc2ccc(F)cc2)C(=O)c2ccccc2S3=O)CC1 (stereo not drawn)	none (no result: Pf growth 48h, AmpC no deterg, Pf growth 96h, SARS PLpro yeast)
Nc1nonc1C(=O)NCCNCc1ccccc1	Pf growth 96h 12µM (no result: Pf growth 48h)
Cc1noc(C)c1CSCC(=O)Nc1nc(-c2ccc(F)c(F)c2)cs1	Pf growth 48h 10.4µM, Pf growth 96h inconclusive
CCc1cccc(NC(=O)Cn2c(=O)n(CC3CCC(C(=O)NC)CC3)c(=O)c3sccc32)c1 (stereo not drawn)	none (no result: Pf growth 48h, AmpC no deterg, Pf growth 96h, SARS PLpro yeast)
